# Laboratory results reported in PubChem BioAssay (NCI).
# The panel holds about 79,000 compounds, 15% with a hit somewhere; the sample as a whole holds those more often. A number with no mark means an inactive call. Active and inactive are the calls of the source. Rule as the data show it: active = growth inhibition above about 70%; inactive = the rest.
# Experiments:
# [1] = NCI Yeast Anticancer Drug Screen. Data for the rad50 strain (AID 155);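 also: 0% = growth of vehicle-only cultures of the same strain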; conditions: S. cerevisiae rad50 strain growth inhibition, stronger effect = higher value
# How it was run: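 Compounds were tested on a yeast strain with an engineered DNA damage repair alteration; the reported value is growth inhibition normalised to vehicle treatment.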
# [2] = NCI Yeast Anticancer Drug Screen. Data for the mec2-1 strain (AID 157); conditions: S. cerevisiae mec2-1 strain, stronger effect = higher value
# How it was run: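 Strain: mec2-1 (DNA repair/cell cycle alteration). Compound exposure, then growth measured; inhibition expressed relative to vehicle.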
# [3] = NCI Yeast Anticancer Drug Screen. Data for the sgs1 mgt1 strain (AID 161);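 also: 0% = growth of cultures given vehicle only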; conditions: S. cerevisiae sgs1 mgt1 strain, stronger effect = higher value
# How it was run: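 Mutant yeast exposed to compound; growth scored against vehicle-only wells.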
# [4] = NCI Yeast Anticancer Drug Screen. Data for the cln2 rad14 strain (AID 165);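 also: 0% = growth equal to vehicle treated cultures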; conditions: S. cerevisiae cln2 rad14 strain, stronger effect = higher value
# How it was run: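 Compounds are applied to the cln2 rad14 yeast strain, and growth is then compared with that of vehicle-treated cultures to give inhibition.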
# [5] = NCI Yeast Anticancer Drug Screen. Data for the bub3 strain (AID 167); conditions: S. cerevisiae bub3 mutant strain, stronger effect = higher value
# How it was run: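 Growth of a checkpoint-deficient yeast mutant is measured after compound exposure. Values represent inhibition relative to vehicle.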
# [6] = NCI Yeast Anticancer Drug Screen. Data for the mlh1 rad18 strain (AID 175); conditions: S. cerevisiae mlh1 rad18 strain growth inhibition, stronger effect = higher value
# How it was run: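 Read-out is yeast growth inhibition, calculated against vehicle-only controls. The compound was applied to a strain engineered with DNA damage repair alterations.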
# [7] = at 5.0 µM (retest, dose inferred, filed as 0.5)
# [8] = at 50.0 µM (retest, dose inferred, filed as 5.0)
Structure (SMILES),"growth inhibition [1, 7]","growth inhibition [1, 8]",growth inhibition ([1]; at 50.0 µM),"growth inhibition [2, 7]","growth inhibition [2, 8]",growth inhibition ([2]; at 50.0 µM),"growth inhibition [3, 7]","growth inhibition [3, 8]",growth inhibition ([3]; at 50.0 µM),"growth inhibition [4, 7]","growth inhibition [4, 8]",growth inhibition ([4]; at 50.0 µM),"growth inhibition [5, 7]","growth inhibition [5, 8]",growth inhibition ([5]; at 50.0 µM),"growth inhibition [6, 7]","growth inhibition [6, 8]",growth inhibition ([6]; at 50.0 µM)
CCCCCCCCCCCCOC(=O)C[n+]1cccc(C(=O)Nc2ccc(Cl)cc2)c1,76% (active),98% (active),98.8% (active),56%,99% (active),99.2% (active),60%,98% (active),99% (active),53%,99% (active),100% (active),85% (active),99% (active),98.8% (active),88% (active),99% (active),98.4% (active)
CC(=O)O[C@H]1CC[C@H]2[C@@H]3CCc4cc(O)c(I)cc4[C@H]3CC[C@]12C,12%,84% (active),51.3%,0%,58%,43.8%,23%,93% (active),72.4% (active),21%,75% (active),45%,20%,82% (active),47.5%,6%,80% (active),63.4%
Oc1c(I)cc(Cl)c2cccnc12,64%,96% (active),97.2% (active),63%,97% (active),98.3% (active),46%,97% (active),97.8% (active),72% (active),98% (active),96.8% (active),39%,96% (active),98.8% (active),74% (active),95% (active),98% (active)
Oc1ccccc1C(c1ccccc1O)C(Cl)(Cl)Cl,94% (active),96% (active),95.7% (active),96% (active),97% (active),98.5% (active),94% (active),96% (active),97.3% (active),97% (active),96% (active),95% (active),84% (active),96% (active),98.2% (active),91% (active),96% (active),98% (active)
C[N+]12CC3C4CC(C3C1)C2C4 (stereo not given),-19%,-27%,4.05%,-15%,-13%,-2.9%,-3%,4%,12.6%,29%,13%,1.3%,-6%,-12%,13.6%,-23%,-15%,7.95%
CCCCCCCCCCCCCCCCCC(=O)OCC(O)COC(=O)CCCCCCCCCCCCCCCCC,-2%,-5%,-7.45%,1%,-3%,15.6%,-3%,-21%,-8.65%,0%,-13%,38.4%,4%,0%,45.5%,2%,-1%,2.55%
O=C(Oc1cccc2cccnc12)c1ccccc1,4%,97% (active),96.4% (active),-22%,98% (active),97% (active),-4%,97% (active),93.6% (active),2%,85% (active),91.2% (active),28%,99% (active),98% (active),7%,98% (active),95.2% (active)
COc1ccc2nc3cc([N+](=O)[O-])ccc3c(NNc3ccc([N+](=O)[O-])cc3)c2c1,2%,2%,58%,2%,-4%,36.9%,3%,-4%,65%,-5%,-15%,30.9%,2%,-5%,55.2%,5%,0%,66.2%
COc1ccc(Cc2ccc(N)cc2)cc1,-149%,78% (active),92.2% (active),-52%,68%,86.7% (active),-68%,85% (active),89.5% (active),-61%,91% (active),87.8% (active),-66%,76% (active),91.1% (active),-132%,86% (active),96.8% (active)
CN(C)c1ccc(C(c2cc3c(cc2O)OCO3)N2CCCCC2)cc1 (stereo not given),3%,86% (active),99.3% (active),-4%,98% (active),99.5% (active),8%,88% (active),99.5% (active),-1%,70% (active),98.3% (active),-5%,97% (active),99.3% (active),-8%,97% (active),99.3% (active)
